Test results: PubChem BioAssay AID1159580 (chemical genetic matrix, 2015)
“And” between values parts separate entries of the source, which are not always exact repeats. Equal entries are not always repeated. In all, about 5,500 compounds went through this assay and about 2,000 (36%) were called active. Another 18% or so got no clear call; they are omitted. No stated cut-off is given here; in the data, active means normalized growth mostly below about 0.91 (no sharp cut-off); inconclusive means no clear call, values can overlap the other calls; inactive means mostly above about 0.92. The list shows a part of the results.

Assay: chemical genetic growth profiling, strain panel (AID 1159580);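 further: tested at 20 µM; growth read once vehicle control cultures reached saturation at 30 °C; 1 = growth at the plate median or of vehicle wells; lower values mean less growth of the strain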
Conditions: growth OD

Measured: normalized growth

Cc1ncc(CNC(=O)N(CCCl)N=O)c(N)n1
inactive: S. cerevisiae deletion strains, locus YJR075W, strain HOC1, hits give low values 1.01 | S. cerevisiae deletion strains, locus YKL009W, strain mrt4, hits give low values 0.976 | S. cerevisiae deletion strains, locus YKL068W, hits give low values 1 | S. cerevisiae deletion strains, locus YKL085W, strain MDH1 (second series), hits give low values 0.996 | S. cerevisiae deletion strains, locus YKL085W, strain MDH1, hits give low values 0.996 | S. cerevisiae deletion strains, locus YKL160W, strain elf1, hits give low values 0.996 | S. cerevisiae deletion strains, locus YKL190W, strain CNB1, hits give low values 1.01 | S. cerevisiae deletion strains, locus YKR001C, strain vps1, hits give low values 0.974 | S. cerevisiae deletion strains, locus YKR026C, strain gcn3, hits give low values 1.02 | S. cerevisiae deletion strains, locus YKR091W, strain srl3, hits give low values 1 | S. cerevisiae deletion strains, locus YLL001W, strain dnm1, hits give low values 0.97 | S. cerevisiae deletion strains, locus YLL026W, hits give low values 1.01 | S. cerevisiae deletion strains, locus YLL041C, strain sdh2, hits give low values 1.01 | S. cerevisiae deletion strains, locus YLR027C, strain aat2, hits give low values 0.99 | S. cerevisiae deletion strains, locus YLR039C, strain RIC1, hits give low values 1.04 | S. cerevisiae deletion strains, locus YLR058C, strain SHM2, hits give low values 1.02 | S. cerevisiae deletion strains, locus YLR102C, strain apc9, hits give low values 0.983 | S. cerevisiae deletion strains, locus YLR113W, strain HOG1, hits give low values 0.982 | S. cerevisiae deletion strains, locus YLR221C, strain rsa3, hits give low values 1.03 | S. cerevisiae deletion strains, locus YLR258W, strain gsy2, hits give low values 1 | S. cerevisiae deletion strains, locus YLR262C, strain YPT6 (second series), hits give low values 1.07 | S. cerevisiae deletion strains, locus YLR262C, strain YPT6, hits give low values 1.03 | S. cerevisiae deletion strains, locus YLR268W, strain sec22, hits give low values 0.983 | S. cerevisiae deletion strains, locus YLR320W, strain mms22, hits give low values 1.03 | S. cerevisiae deletion strains, locus YLR330W, strain CHS5, hits give low values 1.02 | S. cerevisiae deletion strains, locus YLR342W, strain FKS1 (second series), hits give low values 1.01 | S. cerevisiae deletion strains, locus YLR342W, strain FKS1, hits give low values 1.02 | S. cerevisiae deletion strains, locus YLR357W, strain rsc2, hits give low values 1.02 | S. cerevisiae deletion strains, locus YLR370C, strain arc18, hits give low values 1.01 | S. cerevisiae deletion strains, locus YLR371W, strain rom2, hits give low values 0.981 | S. cerevisiae deletion strains, locus YLR384C, strain iki3, hits give low values 1.03 | S. cerevisiae deletion strains, locus YLR418C, strain cdc73, hits give low values 0.965 | S. cerevisiae deletion strains, locus YML016C, strain PPZ1, hits give low values 1.02 | S. cerevisiae deletion strains, locus YML120C, strain ndi1, hits give low values 0.991 | S. cerevisiae deletion strains, locus YML124C, strain tub3, hits give low values 0.989 | S. cerevisiae deletion strains, locus YMR058W, strain fet3, hits give low values 1.02 | S. cerevisiae deletion strains, locus YMR078C, strain ctf18, hits give low values 0.964 | S. cerevisiae deletion strains, locus YMR125W, strain sto1, hits give low values 1 | S. cerevisiae deletion strains, locus YMR129W, hits give low values 1.02 | S. cerevisiae deletion strains, locus YMR205C, strain PFK2, hits give low values 1.01 | S. cerevisiae deletion strains, locus YMR223W, strain ubp8, hits give low values 0.994 | S. cerevisiae deletion strains, locus YMR231W, strain pep5, hits give low values 1 | S. cerevisiae deletion strains, locus YMR263W, strain SAP30, hits give low values 1.01 | S. cerevisiae deletion strains, locus YMR307W, strain GAS1, hits give low values 0.992 and 1.01 | S. cerevisiae deletion strains, locus YNL067W, strain RPL9B, hits give low values 1.01 | S. cerevisiae deletion strains, locus YNL071W, strain lat1, hits give low values 1.01 | S. cerevisiae deletion strains, locus YNL128W, strain TEP1, hits give low values 1.01 and 1 | S. cerevisiae deletion strains, locus YNL153C, strain GIM3, hits give low values 1.02 and 0.991 | S. cerevisiae deletion strains, locus YNL175C, strain NOP13, hits give low values 0.997 | S. cerevisiae deletion strains, locus YNL183C, strain NPR1, hits give low values 0.913 | S. cerevisiae deletion strains, locus YNL197C, strain WHI3, hits give low values 0.999 | S. cerevisiae deletion strains, locus YNL209W, strain ssb2, hits give low values 0.992 | S. cerevisiae deletion strains, locus YNL224C, strain SQS1, hits give low values 1.01 | S. cerevisiae deletion strains, locus YNL233W, strain BNI4, hits give low values 1.01 | S. cerevisiae deletion strains, locus YNL248C, strain rpa49, hits give low values 1.02 | S. cerevisiae deletion strains, locus YNL250W, strain rad50, hits give low values 0.972 | S. cerevisiae deletion strains, locus YNL271C, strain bni1, hits give low values 0.979 | S. cerevisiae deletion strains, locus YNL298W, strain CLA4, hits give low values 0.996 | S. cerevisiae deletion strains, locus YNL307C, strain MCK1, hits give low values 1 | S. cerevisiae deletion strains, locus YNL322C, strain KRE1 (second series), hits give low values 0.937 | S. cerevisiae deletion strains, locus YNL322C, strain KRE1, hits give low values 1.01 | S. cerevisiae deletion strains, locus YNR049C, strain mso1, hits give low values 1.02 | S. cerevisiae deletion strains, locus YNR052C, strain pop2, hits give low values 0.983 | S. cerevisiae deletion strains, locus YOL006C, strain TOP1, hits give low values 1.02 | S. cerevisiae deletion strains, locus YOL012C, strain htz1 1.04 | S. cerevisiae deletion strains, locus YOL147C, strain pex11, hits give low values 0.978 | S. cerevisiae deletion strains, locus YOR001W, strain rrp6, hits give low values 1.03 | S. cerevisiae deletion strains, locus YOR061W, strain CKA2, hits give low values 1.02 | S. cerevisiae deletion strains, locus YOR069W, strain VPS5, hits give low values 1.02 | S. cerevisiae deletion strains, locus YOR070C, strain gyp1, hits give low values 1.03 | S. cerevisiae deletion strains, locus YOR080W, strain dia2, hits give low values 1.01 | S. cerevisiae deletion strains, locus YOR083W, strain WHI5 (second series), hits give low values 1.01 | S. cerevisiae deletion strains, locus YOR083W, strain WHI5, hits give low values 0.979 | S. cerevisiae deletion strains, locus YOR106W, strain vam3, hits give low values 0.959 | S. cerevisiae deletion strains, locus YOR136W, strain idh2, hits give low values 0.981 | S. cerevisiae deletion strains, locus YOR144C, strain elg1, hits give low values 0.978 | S. cerevisiae deletion strains, locus YOR184W, strain ser1, hits give low values 0.989 | S. cerevisiae deletion strains, locus YOR231W, strain MKK1, hits give low values 0.953 | S. cerevisiae deletion strains, locus YOR265W, strain rbl2, hits give low values 1.01 | S. cerevisiae deletion strains, locus YOR270C, strain vph1, hits give low values 1.03 | S. cerevisiae deletion strains, locus YOR290C, strain snf2, hits give low values 0.993 | S. cerevisiae deletion strains, locus YOR316C, strain cot1, hits give low values 0.99 | S. cerevisiae deletion strains, locus YPL051W, strain arl3, hits give low values 0.974 | S. cerevisiae deletion strains, locus YPL055C, strain LGE1, hits give low values 1.02 | S. cerevisiae deletion strains, locus YPL078C, strain atp4, hits give low values 0.98 | S. cerevisiae deletion strains, locus YPL106C, strain sse1, hits give low values 1.02 | S. cerevisiae deletion strains, locus YPL240C, strain hsp82, hits give low values 1.01 | S. cerevisiae deletion strains, locus YPL241C, strain CIN2, hits give low values 1.02 | S. cerevisiae deletion strains, locus YPL256C, strain CLN2, hits give low values 0.989 | S. cerevisiae deletion strains, locus YPR119W, strain clb2, hits give low values 0.978 | S. cerevisiae deletion strains, locus YPR141C, strain kar3, hits give low values 0.987 | S. cerevisiae deletion strains, locus YPR163C, strain tif3, hits give low values 0.98 | S. cerevisiae deletion strains, locus YPR167C, strain met16, hits give low values 0.982 | S. cerevisiae deletion strains, strain wtn01, hits give low values 0.987 | S. cerevisiae strains, strain wild type, hits give low values 1.01
active: S. cerevisiae deletion strains, locus YML032C, strain rad52, hits give low values 0.903
